A selection: hits, their analogues and other compounds. The true share with any hit is near 3.6%.
Mtb betalactam: beta-lactam sensitization of Mtb H37Rv | M. tuberculosis H37Rv growth with meropenem, percent inhibition | inhibition, % at 25 µM | hit rate 0.27% among 330,000 | AID 434955;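 note: growth measured after seven days incubation then overnight dye step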
Mtb hypoxia inh: Mtb hypoxia fluorescent reporter inhibition | hit rate 0.1% among 300,000 | M. tuberculosis hypoxia-regulated fluorescent reporter, fluorescence | AID 1159583 | fluorescence inhibition, % (no concentration beside the values); in the data active = fluorescence inhibition mostly above about 23%, no sharp cut-off; inactive = mostly below about 17%
Mtb FBA inh: Mtb fructose-bisphosphate aldolase inhibition | P9WQA3 | purified M. tuberculosis FBA, fluorescence read-out | inhibition, % at 1 µM | hit rate 2.3% among 360,000 | AID 588726; in the data active = inhibition above about 27%
Target sequence (P9WQA3 whole entry, looked up): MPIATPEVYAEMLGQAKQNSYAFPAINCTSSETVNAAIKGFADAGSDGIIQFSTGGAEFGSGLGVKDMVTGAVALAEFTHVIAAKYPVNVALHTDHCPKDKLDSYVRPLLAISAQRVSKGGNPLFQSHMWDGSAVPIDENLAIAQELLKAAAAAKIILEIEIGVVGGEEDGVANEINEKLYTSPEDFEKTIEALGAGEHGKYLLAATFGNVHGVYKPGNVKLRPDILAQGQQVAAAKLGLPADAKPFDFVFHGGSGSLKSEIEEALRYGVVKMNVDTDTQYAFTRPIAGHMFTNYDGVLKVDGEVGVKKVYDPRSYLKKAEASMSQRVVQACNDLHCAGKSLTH
DUSP3 inh: DUSP3 (human) phosphatase inhibition | P51452 | recombinant VHR phosphatase, pNPP absorbance | inhibition, % at 13.3 µM | hit rate 0.52% among 290,000 | AID 1654; in the data active = inhibition above about 50%
Target sequence (P51452 whole entry, looked up): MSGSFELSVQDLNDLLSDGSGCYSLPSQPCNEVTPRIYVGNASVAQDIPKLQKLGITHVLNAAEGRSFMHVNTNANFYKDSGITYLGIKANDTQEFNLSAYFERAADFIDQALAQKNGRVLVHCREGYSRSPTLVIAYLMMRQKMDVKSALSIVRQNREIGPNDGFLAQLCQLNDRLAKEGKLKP
GDH-TPI counter-1: GDH-TPI coupled enzyme inhibition counter-screen | AID 588335 | inhibition, % at 4.8 µM | hit rate 1.2% among 360,000 | GDH-TPI coupled enzyme counterscreen, NADH absorbance; in the data active = inhibition above about 30%
Mtb FBA inh conf: confirmation of M. tuberculosis fructose-bisphosphate aldolase inhibitors; shares compounds with Mtb FBA inh; purified M. tuberculosis FBA, fluorescence read-out; inhibition, % at 1 µM; hit rate 78% among 5,600; AID 651616; in the data active = inhibition above about 27%
GDH-TPI counter-2: inhibits GDH-TPI coupling enzymes, flagging Mtb FBA hits; shares compounds with Mtb FBA inh; GDH-TPI coupled enzyme counterscreen, fluorescence; inhibition, % at 1 µM; hit rate 81% among 5,600; AID 652141; in the data active = inhibition above about 10%
GDH-TPI DR: GDH-TPI dose response counter-screen for Mtb FBA; shares compounds with Mtb FBA inh; GDH-TPI coupled enzyme assay, fluorescence, artifact counterscreen; IC50, µM; hit rate 79% among 170; AID 652145
Numbers stand for hits; 0 = inactive; - = no result given; + = active, no number. Unless noted, the rule behind the calls is not given here.

SMILES	Mtb betalactam	Mtb hypoxia inh	Mtb FBA inh	DUSP3 inh	GDH-TPI counter-1	Mtb FBA inh conf	GDH-TPI counter-2	others
Cc1ccc(-c2nc3ccc(C(=O)O)cc3nc2-c2ccc(C)cc2)cc1	0	0	0	0	0	-	-
Cc1ccc(C(=O)N/C(=C\c2ccc(F)cc2)C(=O)NCc2ccncc2)cc1	0	0	0	0	0	-	-
CNC(=O)/C(C#N)=C/c1c(N2CCCCCC2)nc2ccccn2c1=O	0	0	64.5	0	0	0	0
CCCCCCC(=O)NN=Cc1ccco1	-	0	-	-	-	-	-
NC(=O)C1CCN(C(=O)CCNS(=O)(=O)c2ccccc2F)CC1	0	0	36.9	-	0	0	0	GDH-TPI DR=0
O=C(NN=Cc1coc2ccc(Cl)cc2c1=O)c1cc(O)cc(O)c1	-	0	-	-	-	-	-
Cc1ccc(C2C3=C(CC(C)(C)CC3=O)Nc3n[nH]c(C)c32)cc1 (stereo not given)	0	0	28	0	0	109	94
COc1ccc(Cc2noc(CN3CCCN(Cc4ccc(F)cc4)CC3)n2)cc1OC	0	0	59	0	0	58	40
O=C(c1cnccn1)N(c1ccccc1)C1(C(=O)NC2CCCC2)CCCCC1	0	-	0	0	0	-	-
Cn1nc(-c2ccc(Cl)cc2)c2cc(C(=O)NCCN3CCOCC3)sc21	0	-	34	0	0	41	26
CCOC(=O)C1CCN(C(=O)Cn2cc(C(=O)c3ccco3)c3ccccc32)CC1	0	0	0	0	0	-	-
COc1cc(OC)cc(-c2nnc(Nc3nc4c(F)cccc4s3)o2)c1	0	0	30	0	0	84	76
Cc1ccc(-c2cc(C(=O)N3CCCC(C(F)(F)F)C3)c3ccccc3n2)o1 (stereo not given)	0	0	87	-	0	161	90
COc1cc(C=NNC(=O)c2ccncc2)ccc1OC(=O)c1ccccc1Cl	-	0	-	-	-	-	-
COC(=O)C1=C(c2ccc(OC(F)(F)F)cc2)CC2CCC1N2C(=O)NC(C)C (stereo not given)	-	0	-	-	-	-	-
O=C(NN=Cc1ccc(OC2CSC2)cc1)c1ccccc1	-	0	-	-	-	-	-
CCOC(=O)Cn1cc(Cn2c3ccccc3c(=O)n2C(C)C)nn1	-	-	69	-	-	0	0
Cc1ccc(SCC(=O)OCC(=O)N(CCC#N)c2ccccc2)cc1C	0	0	0	-	0	-	-
CN(C)CCNC(=O)c1cccc2[nH]c(-c3ccncc3)nc12	-	-	35	-	0	0	20
Cc1ccc(-c2cc(C(=O)NN=Cc3c(C)nn(C)c3C)c3ccccc3n2)c(C)c1	-	0	-	-	-	-	-
ON=C1CCSc2ccccc21	-	0	-	-	-	-	-
CCCOC(=O)Nc1nc2ccccc2o1	0	0	0	0	0	-	-
O=C(C=Cc1cccs1)NCc1cccnc1	-	0	-	-	-	-	-
O=[N+]([O-])c1ccc(NN=Cc2cccs2)nc1	-	0	-	-	-	-	-
CCCCn1c(-c2cccnc2)nc2cc3[nH]c(=O)c(C(C)C)nc3cc21	0	0	64	0	31	+	170
SMILES	Mtb betalactam	Mtb hypoxia inh	Mtb FBA inh	DUSP3 inh	GDH-TPI counter-1	Mtb FBA inh conf	GDH-TPI counter-2	others
COC(=O)c1cc(OC)nc2c1c(=O)n(C)c(=O)n2C	0	0	110	0	0	-	+
CCC(=O)c1c[nH]c(C(=O)NCc2cccc(C(F)(F)F)c2)c1	0	0	79	0	0	+	+
COc1ccc(C=Nn2c(=O)[nH]c3c([nH]c4ccc(Cl)cc43)c2=O)cc1CN1CCCCC1	-	0	-	-	-	-	-
O=C(CSC1=NCCS1)NC(NC(=O)CSC1=NCCS1)c1ccccc1	0	0	0	0	0	-	-
CC(=NNS(=O)(=O)c1ccc(C)cc1)c1c(O)c2ccccc2oc1=O	-	0	-	-	-	-	-
Cc1nc2cccc(C(=O)Oc3ccc([N+](=O)[O-])cc3)c2o1	0	0	43	0	0	159	146
CC1CN(C(=O)c2cc(-c3ccc(Cl)s3)nc3ccccc23)CC(C)O1 (stereo not given)	0	0	65	-	0	76	60
CCOC(=O)NN=C/C=C/c1ccccc1[N+](=O)[O-]	-	0	-	-	-	-	-
O=C(O)c1cc2nccc(-c3ccco3)n2n1	0	0	32.1	0	36.4	122.2	98.0
CC1=CC(=O)C(C(C)C)=C/C1=N\OC(=O)c1cccc2nc(C)oc12	0	-	32	0	0	69	59
CS/C(N)=N/N=Cc1ccc([N+](=O)[O-])cc1	-	0	-	-	-	-	-
Cc1ccc(-n2c(C)cc(/C=N/NC(=O)c3ccc(CN4CCOCC4)cc3)c2C)cc1	0	-	0	0	0	-	-
C=CCNC(=O)C1CCN(c2nc(C)cc(-c3ccccc3)n2)CC1	0	0	33	0	0	0	0
CCC(CC)C(=O)Nc1nnc(-c2cccs2)s1	0	-	35.9	0	0	87.7	75.5
COc1cc2c(cc1OC)CN(Cc1ccc(F)cc1)CC2	0	0	43	0	0	64	45
O=C(NCCc1cn2ccccc2n1)C1CCCCC1	0	0	27	0	0	109	80
CCc1ccc(-c2cc(C(=O)NCCCn3ccnc3)c3ccccc3n2)s1	0	0	-	0	-	-	-
CCOc1ccc(-c2nnc(-c3ccco3)o2)cc1OCC	0	0	74	0	0	130	119
COc1cc2sc(-c3ccc(S(C)(=O)=O)cc3)c(C(=O)NCc3ccc(C)o3)c2cc1OC	0	0	37	-	0	100	83
CCN(C(=S)Nc1cccnc1)c1cccc2ccccc12	0	0	49	0	0	148	128
OCCN(CCO)c1ccc2ccccc2c1	0	0	109.4	0	0	33.2	27.4
COCC(=O)N(C)[C@H]1C[C@H]2c3[nH]c4ccccc4c3CCN2C(=O)[C@H]1[C@H](C)O	-	-	0	-	0	-	-
COc1cc(C2CC=C(C(=O)O)C(c3ccccc3)N2S(=O)(=O)c2ccc(C)cc2)cc(OC)c1OC (stereo not given)	-	0	-	-	-	-	-
NC(=S)N/N=C1\c2ccccc2-c2c(C(=O)O)cccc21	0	-	0	0	0	-	-
CCOc1cc(C=NNC(N)=O)cc(Br)c1OCc1ccccc1F	-	0	-	-	-	-	-
SMILES	Mtb betalactam	Mtb hypoxia inh	Mtb FBA inh	DUSP3 inh	GDH-TPI counter-1	Mtb FBA inh conf	GDH-TPI counter-2	others
CCCOc1ccc(C=NNC(=O)C2CC2)c(OCCC)c1	-	0	-	-	-	-	-
COc1ccc(-c2ncccc2O)cc1	0	0	40	0	0	88	91
O=C(COc1ccc2ccccc2c1)NN=Cc1ccccn1	-	0	-	-	-	-	-
N#Cc1ccc(-c2ccc(OCC(=O)NCC(=O)Nc3ccc(F)c(F)c3F)cc2)cc1	0	0	30	0	0	+	+
COc1ccc(C(=O)NN=Cc2c(CO)cnc(C)c2O)cc1	-	0	-	-	-	-	-
CCCC(=O)O[C@]1(C(=O)COC(C)=O)CCC2C3CC(F)C4=CC(=O)C=C[C@]4(C)[C@@]3(F)C(O)C[C@@]21C (stereo not given in full)	-	0	-	-	-	-	-
CNc1ccc(-c2cc(OC)ccc2OC)cn1	-	-	98	-	0	+	155
CCCN1C(=O)c2ccccc2NC1c1cc(OC)c(OC)c(OC)c1 (stereo not given)	0	-	71	0	0	137	114
C=C(C)CN(CC)C(=O)CN1C(=O)NC2(CCc3ccccc32)C1=O (stereo not given)	0	0	0	0	0	-	-
O=C(NCc1ccncc1)/C(=C\c1ccc(F)cc1)NC(=O)c1ccccc1	0	0	45	0	0	185	151

Assay outcomes as filed in PubChem BioAssay.
